# Inconclusive results are not listed. Unmarked numbers belong to inactive results. The source made the active and inactive calls. Calls follow the shape of the dose curve; as a rule, active = well fitted inhibition curve with a large enough effect; inconclusive = small, poorly fitted or top-dose-only effect; inactive = flat fitted curve, though single readings scatter.
# Test system: TAB109
# Test: qHTS profiling for inhibitors of Plasmodium falciparum proliferation (AID 504749); also: nearly all actives have a fitted effect of over 60% in size;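 as to activity, negative = inhibition: 0% = DMSO vehicle and full inhibition = artemisinin control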
# Details: P. falciparum in erythrocytes, SYBR Green DNA, 72 h; series mostly up to 28.7 µM; activity, negative = inhibition: at the top concentration
# How it was run: (§1)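 SYBR Green fluorescence of parasite DNA, read after lysis and overnight dark incubation, measured growth over 72 h in erythrocyte culture at 0.3% parasitemia and 2.5% hematocrit. Data normalised to DMSO and 0.29 uM artemisinin, with plate-drift correction.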
# Potency is read from the fitted curve at half-maximal effect.
SMILES,"activity, negative = inhibition",Potency
Oc1cccc(O)c1O,-25.5%,
CC(=O)c1ccc2c(c1)N(CCCN1CCN(CCO)CC1)c1ccccc1S2,,7.08 µM (active)
CC[C@H]1OC(=O)[C@H](C)[C@@H](O[C@H]2C[C@@](C)(OC)[C@@H](O)[C@H](C)O2)[C@H](C)[C@@H](O[C@@H]2O[C@H](C)C[C@H](N(C)C)[C@H]2O)[C@](C)(O)C[C@@H](C)CN(C)[C@H](C)[C@@H](O)[C@]1(C)O,,1 µM (active)
C#C[C@]1(O)CC[C@@H]2[C@H]3CCC4=CC(=O)CC[C@H]4[C@H]3C(=C)C[C@@]21CC,-16.4%,
CC(=O)Nc1c(I)c(C(=O)O)c(I)c(N(C)C(C)=O)c1I,-5.9%,
CC(C)CCCCCCc1ccc(O)cc1,-22.8%,
CC(C)=CCC/C(C)=C/CC/C(C)=C/CC/C=C(\C)CC/C=C(\C)CCC=C(C)C,5.19%,
CCOC(=O)[C@@H](N)CS,-4.09%,
O=C(O)CCC/C=C\C[C@@H]1[C@@H](/C=C/[C@@H](O)COc2cccc(C(F)(F)F)c2)[C@H](O)C[C@@H]1O,-9.85%,
Cn1cc(NC(=O)c2cc(NC(=O)c3cc(NC=O)cn3C)cn2C)cc1C(=O)NCCC(=N)N,,5.01 µM (active)
CC(C)=CCC/C(C)=C/C=C/C(C)=C/C=C/C(C)=C/C=C/C=C(C)/C=C/C=C(C)/C=C/C=C(\C)CCC=C(C)C,-14.7%,
COc1ccc2c(c1)OC(C)(C)C(c1ccccc1)C2c1ccc(OCCN2CCCC2)cc1 (stereo not drawn),,3.16 µM (active)
N=C(N)c1ccc(/C=C/c2ccc(C(=N)N)cc2O)cc1,,17.8 µM (active)
c1ccc2c(c1)Sc1ccccc1N2CCN1CCCC1,,8.91 µM (active)
CC1=CC(=C(c2ccc(N)cc2)c2ccc(N)cc2)C=CC1=N,,2.24 µM (active)
OCCOCCOCCO,1.84%,
CCN(CC)C(=O)c1cccnc1,-5.92%,
CCSc1ccc2c(c1)N(CCCN1CCN(C)CC1)c1ccccc1S2,-4.35% [at 12.8 µM],
Cc1cc(C(=O)NCCc2ccc(S(=O)(=O)NC(=O)NN3CCCCCC3)cc2)no1,-8.09%,

# Test system: TAB113
# Test: as above
# Details: P. falciparum in erythrocytes, SYBR Green DNA, 72 h; series mostly up to 28.7 µM; activity, negative = inhibition: at the top concentration
# How it was run: as §1
SMILES,"activity, negative = inhibition",Potency
Oc1cccc(O)c1O,-25.5%,
CC[C@H]1OC(=O)[C@H](C)[C@@H](O[C@H]2C[C@@](C)(OC)[C@@H](O)[C@H](C)O2)[C@H](C)[C@@H](O[C@@H]2O[C@H](C)C[C@H](N(C)C)[C@H]2O)[C@](C)(O)C[C@@H](C)CN(C)[C@H](C)[C@@H](O)[C@]1(C)O,,12.6 µM (active)
OCC1(CO)COC(C(Cl)(Cl)Cl)OC1,8.27%,
C#C[C@]1(O)CC[C@@H]2[C@H]3CCC4=CC(=O)CC[C@H]4[C@H]3C(=C)C[C@@]21CC,7.95%,
CC(=O)Nc1c(I)c(C(=O)O)c(I)c(N(C)C(C)=O)c1I,-1.39%,
CC(C)=CCC/C(C)=C/CC/C(C)=C/CC/C=C(\C)CC/C=C(\C)CCC=C(C)C,14.3%,
O=C1CCC(c2ccccc2)(C2CCN(Cc3ccccc3)CC2)C(=O)N1 (stereo not drawn),1.25%,
CCOC(=O)[C@@H](N)CS,12%,
O=C(O)CCC/C=C\C[C@@H]1[C@@H](/C=C/[C@@H](O)COc2cccc(C(F)(F)F)c2)[C@H](O)C[C@@H]1O,-13.9%,
CCCOC(=O)c1ccccc1O,17.8%,
Cn1cc(NC(=O)c2cc(NC(=O)c3cc(NC=O)cn3C)cn2C)cc1C(=O)NCCC(=N)N,,5.01 µM (active)
CC(C)=CCC/C(C)=C/C=C/C(C)=C/C=C/C(C)=C/C=C/C=C(C)/C=C/C=C(C)/C=C/C=C(\C)CCC=C(C)C,-25.9%,
COc1ccc2c(c1)OC(C)(C)C(c1ccccc1)C2c1ccc(OCCN2CCCC2)cc1 (stereo not drawn),,8.91 µM (active)
Cn1c(=O)c2c(ncn2CCOC(=O)C(C)(C)Oc2ccc(Cl)cc2)n(C)c1=O,6.02%,
CC(C)NCC(O)COc1ccccc1-n1cccc1 (stereo not drawn),28%,
CC(C)Cc1ccc([C@@H](C)C(=O)NS(C)(=O)=O)cc1,2.25%,
N=C(N)c1ccc(/C=C/c2ccc(C(=N)N)cc2O)cc1,,3.98 µM (active)
CC(=O)Oc1cccc(C(=O)O)c1OC(C)=O,-1.23%,
CNC(=O)[C@H](Cc1c[nH]c2ccccc12)NC(=O)[C@@H](CC(=O)NO)CC(C)C,-11.9%,
c1ccc2c(c1)Sc1ccccc1N2CCN1CCCC1,,5.01 µM (active)
C[C@H](N)C(=O)N[C@@H](C)P(=O)(O)O,4.34%,
CC1=CC(=C(c2ccc(N)cc2)c2ccc(N)cc2)C=CC1=N,,1.41 µM (active)
OCCOCCOCCO,6.45%,
CCN(CC)C(=O)c1cccnc1,9.84%,
CNC(=O)c1c(I)c(C(=O)NCC(=O)Nc2c(I)c(C(=O)O)c(I)c(C(=O)NCCO)c2I)c(I)c(N(C)C(C)=O)c1I,8.7%,
O=C1NCCN1c1ncc([N+](=O)[O-])s1,-16.8% [at 12.8 µM],
O=c1n(CC2CO2)c(=O)n(CC2CO2)c(=O)n1CC1CO1 (stereo not drawn),-24.7%,
Cc1cc(C(=O)NCCc2ccc(S(=O)(=O)NC(=O)NN3CCCCCC3)cc2)no1,6.52%,
COc1ccc(/C=N/NC(=O)c2ccncc2)c(C(=O)O)c1OC,4.1%,
